# Measurements taken from PubChem BioAssay AID904 (National Center for Advancing Translational Sciences (NCATS), 2007).
# The campaign covered roughly 55,000 compounds. About 530 (0.96%) were called active. Entries that show only a call come without a potency. Inconclusive results (about 7%) are left out. Calls follow the shape of the dose curve; as a rule, active = well fitted cell-killing curve with a large enough effect; inconclusive = small, poorly fitted or top-dose-only effect; inactive = no such curve, though single readings can be large or run the other way. Only a selection was taken, and actives are over-represented in it overall.
# Test: qHTS Screen for Compounds that Selectively Target Cancer Cells with p53 Mutations: Cytotoxicity of p53 Null Cells at the Nonpermissive Temperature; also: nearly all actives have a fitted effect of over 50% in size
# Conditions: H1299 p53-null (neo) cells, 39C, ATPlite viability, 24 h; series mostly up to 46.1 µM
# Method in brief: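 Temperature-shift cytotoxicity format: compound titrations on p53-null or A138V-expressing H1299 cells held 24 hr at 39C, cell ATP then measured, AC50 from Hill model.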
# Potency is read from the fitted curve at half-maximal effect.
SMILES,"activity, negative = cell killing",Potency
COc1ccc(-c2cc(C(=O)Nc3sc4c(c3C(N)=O)CCCC4)no2)cc1,–,inactive
CCC(CC)c1nn2cc(-c3ccccc3)nc2s1,–,7.94 µM (active)
Cc1cc(C)c(/C=C/c2onc(C)c2S(=O)(=O)N2CCC(C(=O)Nc3ccc(Cl)cc3C)CC2)c(C)c1,–,inactive
CCCCOc1ccc(CN2C(=O)C(=O)c3cc(Br)cc(C)c32)cc1OC,–,11.2 µM (active)
Cc1ccc(C)c(N2CCN(CCCNC(=O)Nc3ccc(Cl)cc3)CC2)c1,–,5.01 µM (active)
COc1cc(C(=O)NCCc2csc3nc(-c4ccccc4C)nn23)cc(OC)c1OC,–,inactive
CCN1CCN(C(=O)C2(NC(=O)Nc3cccc(F)c3)CCCCC2)CC1,–,inactive
Cc1ccc2[nH]cc(CCCN3C(=O)c4ccccc4C3=O)c2c1,-0.898% [at 1.84 µM] (inactive),–
Cc1c(C(=O)NCCCc2ccccc2)cccc1[N+](=O)[O-],-7.93% [at 1.84 µM] (inactive),–
O=C(CSc1nc2c(c(=O)[nH]1)CN(Cc1ccc(F)cc1)CC2)Nc1ccccc1Cl,–,inactive
CCc1nnc(SCc2nc(-c3cccc(C)c3)oc2C)c2cc3sc(C)cc3n12,–,inactive
Cc1cc2n(n1)C(c1cc(C(C)(C)C)c(O)cc1O)Nc1ccccc1-2 (stereo not given),–,inactive
CCc1ccccc1N1CC(c2nc3ccccc3n2CCCCOc2ccccc2)CC1=O (stereo not given),–,20 µM (active)
CCc1nnc(SCC(=O)Nc2cc(OC)ccc2OC)nc1CC,–,inactive
O=C(NCCc1ccc(Cl)cc1)c1ccc2nc(CCc3ccccc3)oc2c1,–,inactive
CCC(C(=O)Nc1cccc(-c2nc3cccnc3s2)c1C)c1ccccc1 (stereo not given),–,inactive
Cc1ccc(NC(=O)c2nc(S(=O)(=O)Cc3cccc(C)c3)ncc2Cl)cc1,–,22.4 µM (active)
CCOc1ccc(NC(=O)CN2CCN(CC(=O)Nc3ccc(OC)cc3)CC2)cc1,–,inactive
CC1=CC(=C(C#N)c2nc3ccccc3s2)C=C(C)N1c1ccc(F)cc1F,–,inactive
COc1cc(Cl)c(C)cc1NC(=O)CCc1nc2cccnc2n1Cc1cccs1,–,inactive

SMILES,"activity, negative = cell killing",Potency
COc1ccc(OCCCn2c(C3CC(=O)N(c4ccc(F)cc4)C3)nc3ccccc32)cc1 (stereo not given),–,inactive
O=C(Nc1ccc2c(c1)OCO2)c1cc(-c2cccc(Cl)c2)on1,–,inactive
CN(Cc1ccccc1)C(=O)COC(=O)c1ccccc1Nc1ccccc1,-8.55% [at 1.84 µM] (inactive),–
CCOC(=O)/C(C#N)=C/c1ccc(N2CCN(Cc3ccccc3)CC2)cc1,2.74% [at 1.84 µM] (inactive),–
Cc1ccc(S(=O)(=O)c2cn(Cc3ccccc3)c3cc(N4CCCC4)c(F)cc3c2=O)c(C)c1,–,inactive
CCOc1ccc(N(Cc2ccccc2)C(=O)c2nc(SCC)ncc2Cl)cc1,–,inactive
Cc1c(NC(=O)C(C)(C)C)cccc1-c1nc2ccccc2s1,–,15.8 µM (active)
Cc1ccccc1-c1nc2scc(CCNC(=O)C(=O)Nc3ccc(F)cc3F)n2n1,–,inactive
Cc1c(NC(=O)Cc2ccccc2)cccc1-c1nc2cccnc2s1,–,inactive
Cc1ccc(-c2nnc(Nc3cccc(Br)c3)c3ccccc23)cc1S(=O)(=O)NCC1CCCO1 (stereo not given),–,inactive
CCCCCCCCC(=O)NCCOc1ccccc1,–,inactive
CC(C)(C)NC(=O)CSc1nc(-c2ccc(F)cc2)cc(C(F)(F)F)n1,–,inactive
O=C(Cn1ncc2c3ccccc3n(Cc3ccccc3)c2c1=O)NC1CCCCCC1,–,inactive
COc1cccc(Nc2nc3ccccc3c3nncn23)c1,–,inactive
CC(=O)Nc1ccc(S(=O)(=O)N2CCN(c3ccc([N+](=O)[O-])c(NCCN4CCOCC4)c3)CC2)cc1,–,inactive
COc1ccc(OC)c(-c2nc(C(N)=O)c3c(n2)n(-c2ccc4c(c2)OCO4)c(=O)n3C)c1,–,inactive
O=C(COC(=O)c1cc2c(s1)CCCC2)NCc1ccccc1Cl,–,inactive
COc1cc(Cl)c(C)cc1NC(=O)COC(=O)c1cc(SC)ccc1Cl,–,inactive
CCOc1ccc(-c2nonc2NC(=O)c2oc3ccc(CC)cc3c2C)cc1,–,inactive
Cc1noc(COc2ccccc2OCc2onc(C)c2Cl)c1Cl,–,inactive

SMILES,"activity, negative = cell killing",Potency
CCc1ccc(C2CC(=O)c3c([nH]c(C(=O)OCc4ccc(C)cc4)c3C)C2)cc1 (stereo not given),–,inactive
Cc1nc2sc(C)c(C)n2c(=O)c1S(=O)(=O)NCCc1ccc(Cl)cc1,–,inactive
COc1ccc(-c2csc(NC(=O)COC(=O)Cc3ccc(Cl)cc3Cl)n2)cc1,–,inactive
Cc1ccc(NC(=O)CN2C(=O)CC(C)Sc3ccccc32)c(C)c1 (stereo not given),–,inactive
Cc1ccc(NC(=O)c2sc3nc(N)c(C#N)cc3c2N)cc1,9.07% [at 1.84 µM] (inactive),–
Fc1ccc(Nc2nc(SCc3ccccc3Cl)nc3ccccc23)cc1,–,inactive
COCCN(Cc1ccco1)C(=O)Cn1ncc2c([nH]c3ccccc32)c1=O,–,inactive
Cc1cccc(NC(=O)CSc2ncc(-c3ccccc3)[nH]2)c1C,–,inactive
O=c1n(Cc2cccc(C(F)(F)F)c2)c2ccccc2c2nc(-c3ccccc3)nn12,–,inactive
O=C(NCc1ccccc1)c1cccc(NC(=O)N2CCSc3ncccc32)c1,–,inactive
COc1ccc(Cl)cc1NC(=O)CNc1ccccc1F,28.8% [at 1.84 µM] (inactive),–
Cc1ccccc1CNC(=O)CSc1nnc(C)c2c(C)n(-c3ccccc3)nc12,–,inactive
O=C(CSc1ccc(C(F)(F)F)cc1[N+](=O)[O-])NCCOc1ccccc1,–,inactive
CC(C)c1ccc(NC(=O)c2ccc3c(O)c(S(=O)(=O)c4ccccc4)c(=O)[nH]c3c2)cc1,–,7.94 µM (active)
c1ccc(-c2noc(-c3cccs3)n2)nc1,–,14.1 µM (active)
CCOc1ccc(NC(=O)CN(Cc2ccccc2)S(=O)(=O)c2ccc(Cl)cc2)cc1,–,inactive
Cc1cc(C)cc(NC(=O)CSc2nc(=O)n(CCN3CCOCC3)c3c2CCC3)c1,–,inactive
Cc1ccc(Nc2c(-c3ccc(C)cc3)nc3cnccn23)cc1,–,inactive
Nc1nnc(SCC(=O)Nc2ccc3nc(SCC(=O)Nc4ccccc4)sc3c2)s1,–,inactive
CCC1CCCCN1C(=S)Nc1ccc(SC(F)F)cc1 (stereo not given),–,inactive
